Activity calls are given as the source filed them. Rule for the calls: active = hit-call score of the fitted dose curve at least 0.9, where 1 is the maximum; inactive = score below 0.9.
Columns and labels:
Settings in all cases: mRNA level, 48 h; actives raise or lower the signal
[1] = read-out: Nuclear factor erythroid 2-related factor 2 (Homo sapiens) (UniProt Q16236); assay: LTEA_HepaRG_NFE2L2: Life Technologies and Expression Analysis (LTEA) Assay for Nuclear factor erythroid 2-related factor 2 (NFE2L2) Transcription Factor using HepaRG (AID 2283527)
Procedure, shortened: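 HepaRG, 48 h dosing, 8-pt half-log series from 100 uM in 0.5% DMSO, duplicates. Read-out: NFE2L2 mRNA by qRT-PCR (ACTB/GAPDH/POLR2A normalization). Bidirectional curve fit vs DMSO baseline.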

[2] = read-out: succinate dehydrogenase complex iron sulfur subunit B (SDHB), SDHB (gene 6390); assay: LTEA_HepaRG_SDHB: Life Technologies and Expression Analysis (LTEA) Assay for succinate dehydrogenase complex iron sulfur subunit B (SDHB) using HepaRG (AID 2283528)
Procedure, shortened: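 HepaRG, 48 h exposure, 8-pt half-log series from 100 uM in 0.5% DMSO, duplicates. Readout: SDHB mRNA by Fluidigm qRT-PCR vs housekeeping genes; bidirectional fit relative to DMSO.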

[3] = read-out: Signal transducer and activator of transcription 3 (Homo sapiens) (UniProt P40763); assay: LTEA_HepaRG_STAT3: Life Technologies and Expression Analysis (LTEA) Assay for Signal transducer and activator of transcription (STAT3) using HepaRG (AID 2283529)
Procedure, shortened: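 HepaRG, 48 h exposure, 8-pt half-log series (top 100 uM), 0.5% DMSO vehicle, duplicates. Readout: STAT3 transcript by Fluidigm qRT-PCR, housekeeping-normalized; bidirectional fit vs DMSO baseline.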

[4] = read-out: solute carrier (SLCO1B1), SLCO1B1 (gene 10599); assay: LTEA_HepaRG_SLCO1B1: Life Technologies and Expression Analysis (LTEA) Assay for solute carrier (SLCO1B1) using HepaRG (AID 2283530)
Procedure, shortened: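 Gain or loss of SLCO1B1 mRNA is fitted against the 0.5% DMSO vehicle in human HepaRG liver cells treated 48 h at up to 100 uM in half-log steps. Expression comes from qRT-PCR normalized to endogenous controls.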

[5] = read-out: Transforming Growth Factor (TGFA), TGFA (gene 7039); assay: LTEA_HepaRG_TGFA: Life Technologies and Expression Analysis (LTEA) Assay for Transforming Growth Factor (TGFA) using HepaRG (AID 2283532)
Procedure, shortened: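 qRT-PCR read-out of TGFA transcript, normalized to three housekeeping genes, fitted bidirectionally against 0.5% DMSO baseline. Human HepaRG cultures received chemicals for 48 h at eight half-log concentrations, top 100 uM.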

[6] = read-out: Transforming Growth Factor (TGFB1), TGFB1 (gene 7040); assay: LTEA_HepaRG_TGFB1: Life Technologies and Expression Analysis (LTEA) Assay for Transforming Growth Factor (TGFB1) Transporter using HepaRG (AID 2283533)
Procedure, shortened: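 Expression change of TGFB1 in human HepaRG cells is measured after a 48 h chemical exposure, up to 100 uM in 0.5% DMSO vehicle. Curves are fitted in both directions relative to the DMSO baseline.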

[7] = read-out: TIMP1, TIMP1 (gene 7076); assay: LTEA_HepaRG_TIMP1: Life Technologies and Expression Analysis (LTEA) Assay for TIMP1 using HepaRG (AID 2283534)
Procedure, shortened: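 We dosed human liver HepaRG cultures for 48 hours with up to 100 uM test chemical and measured TIMP1 expression by qRT-PCR. Activity in either direction is fitted relative to the 0.5% DMSO vehicle.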

[8] = read-out: Thyroid Hormone Responsive (THRSP), THRSP (gene 7069); assay: LTEA_HepaRG_THRSP: Life Technologies and Expression Analysis (LTEA) Assay for Thyroid Hormone Responsive (THRSP) using HepaRG (AID 2283536)
Procedure, shortened: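 qRT-PCR read-out (Fluidigm TaqMan), housekeeping-normalized (ACTB/GAPDH/POLR2A). HepaRG, 48 h chemical exposure, 8-pt half-log series from 100 uM in 0.5% DMSO, duplicates. Bidirectional curve fit vs 0.5% DMSO baseline.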

[9] = read-out: Tumor necrosis factor receptor 1 (TNFRSF1A), TNFRSF1A (gene 7132); assay: LTEA_HepaRG_TNFRSF1A: Life Technologies and Expression Analysis (LTEA) Assay for Tumor necrosis factor receptor 1 (TNFRSF1A) using HepaRG (AID 2283535)
Procedure, shortened: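 Expression of TNFRSF1A in human HepaRG liver cells was measured by qRT-PCR 48 h after chemical dosing (maximum 100 uM). Bidirectional curve fitting used 0.5% DMSO as baseline.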

[10] = read-out: sulfotransferase 2A1 (SULT2A1), SULT2A1 (gene 6822); assay: LTEA_HepaRG_SULT2A1: Life Technologies and Expression Analysis (LTEA) Assay for sulfotransferase 2A1 (SULT2A1) using HepaRG (AID 2283531)
Procedure, shortened: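 Cells were plated and cultured 48 h, switched to serum-free induction medium, then dosed in duplicate for 48 h (8 concentrations, max 100 uM). RNA was isolated and SULT2A1 expression measured by qRT-PCR; gain or loss of signal fitted relative to DMSO.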

Measured: AC50

Nuclear factor erythroid 2-related factor 2 (Homo sapiens), sequence (Q16236 whole entry, looked up): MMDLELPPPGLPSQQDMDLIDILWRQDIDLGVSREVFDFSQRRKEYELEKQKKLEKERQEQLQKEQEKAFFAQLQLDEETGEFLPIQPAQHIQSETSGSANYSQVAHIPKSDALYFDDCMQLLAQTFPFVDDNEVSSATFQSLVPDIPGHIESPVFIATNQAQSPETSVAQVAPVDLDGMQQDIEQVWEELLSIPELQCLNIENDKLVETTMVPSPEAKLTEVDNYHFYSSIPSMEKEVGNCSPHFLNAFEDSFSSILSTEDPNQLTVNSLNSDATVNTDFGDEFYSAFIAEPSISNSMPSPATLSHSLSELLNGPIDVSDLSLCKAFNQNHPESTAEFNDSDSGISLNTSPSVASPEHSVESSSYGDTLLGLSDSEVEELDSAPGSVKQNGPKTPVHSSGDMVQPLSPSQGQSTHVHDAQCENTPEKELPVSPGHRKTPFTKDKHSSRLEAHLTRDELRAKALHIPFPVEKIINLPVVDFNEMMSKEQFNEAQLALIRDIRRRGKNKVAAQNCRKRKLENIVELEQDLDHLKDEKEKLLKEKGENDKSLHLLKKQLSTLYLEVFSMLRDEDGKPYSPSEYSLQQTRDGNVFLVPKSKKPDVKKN
Signal transducer and activator of transcription 3 (Homo sapiens), sequence (P40763 whole entry, looked up): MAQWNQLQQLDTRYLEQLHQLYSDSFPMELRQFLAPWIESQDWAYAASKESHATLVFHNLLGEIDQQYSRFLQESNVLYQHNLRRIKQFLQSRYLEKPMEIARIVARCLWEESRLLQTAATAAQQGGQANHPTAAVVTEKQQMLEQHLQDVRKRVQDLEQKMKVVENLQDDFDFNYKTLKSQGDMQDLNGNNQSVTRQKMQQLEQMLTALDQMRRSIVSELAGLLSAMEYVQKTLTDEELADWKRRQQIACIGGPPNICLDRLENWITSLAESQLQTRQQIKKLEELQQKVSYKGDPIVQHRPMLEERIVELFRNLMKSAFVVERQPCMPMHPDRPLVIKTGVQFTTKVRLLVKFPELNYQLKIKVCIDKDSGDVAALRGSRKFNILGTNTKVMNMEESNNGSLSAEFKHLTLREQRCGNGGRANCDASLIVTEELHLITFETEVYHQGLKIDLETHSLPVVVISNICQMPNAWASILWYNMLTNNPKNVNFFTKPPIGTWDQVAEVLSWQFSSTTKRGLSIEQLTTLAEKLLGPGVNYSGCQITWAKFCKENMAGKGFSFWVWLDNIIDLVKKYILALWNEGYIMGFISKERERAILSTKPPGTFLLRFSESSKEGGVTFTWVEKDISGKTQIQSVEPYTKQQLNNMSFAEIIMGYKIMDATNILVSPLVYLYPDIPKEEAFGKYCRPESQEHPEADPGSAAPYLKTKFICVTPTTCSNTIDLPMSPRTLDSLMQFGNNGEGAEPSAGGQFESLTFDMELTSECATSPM

O=[N+]([O-])c1cc(C(F)(F)F)c(Cl)c([N+](=O)[O-])c1Nc1ncc(C(F)(F)F)cc1Cl
active: [4] 23.4 µM | [6] 79.7 µM | [8] 23.9 µM
inactive: [1] | [2] | [3] | [5] | [7]

Cc1ccn2nc(S(=O)(=O)Nc3c(F)cccc3F)nc2n1
inactive: [1] | [2] | [3] | [4] | [5] | [6] | [7] | [9] | [8]

CSC1=N[C@@](C)(c2ccccc2)C(=O)N1Nc1ccccc1
inactive: [6] | [7] | [9]
active: [1] 68.6 µM | [4] 35.7 µM | [10] 34.9 µM | [5] 29.7 µM | [8] 71.4 µM

Cc1cc(C2CC2)nc(Nc2ccccc2)n1
inactive: [1] | [2] | [4] | [5] | [6] | [7] | [9]
active: [8] 50 µM

O=C(O)c1cc(Oc2ccc(C(F)(F)F)cc2Cl)ccc1[N+](=O)[O-]
inactive: [1] | [2] | [4] | [5] | [6] | [7] | [8]
active: [10] 50 µM

CCCCSP(=O)(SCCCC)SCCCC
inactive: [2] | [4] | [10] | [5] | [6] | [7] | [8]
active: [1] 78 µM

CCOP(=S)(OCC)Oc1cc(C)nc(C(C)C)n1
inactive: [1] | [2] | [4] | [5] | [6] | [7]
active: [8] 73.3 µM

CCc1cnc(C2=NC(C)(C(C)C)C(=O)N2)c(C(=O)O)c1 (stereo not given)
inactive: [1] | [2] | [4] | [5] | [6] | [7] | [8]

CCC(=NOC/C=C/Cl)C1=C(O)CC(C2CCOCC2)CC1=O (stereo not given)
inactive: [1] | [2] | [4] | [5] | [6] | [7] | [9] | [8]

CCOP(=S)(OCC)Oc1ccc([N+](=O)[O-])cc1
inactive: [1] | [2] | [4] | [5] | [6] | [7] | [8]

CCCCOC(=O)c1ccccc1C(=O)O
inactive: [1] | [2] | [4] | [5] | [6] | [7] | [9] | [8]

CC1(C(=O)Nc2ccc(O)c(Cl)c2Cl)CCCCC1
inactive: [1] | [2] | [4] | [5] | [6] | [7] | [8]

CNc1cnn(-c2cccc(C(F)(F)F)c2)c(=O)c1Cl
inactive: [2] | [4] | [5] | [6] | [7] | [9] | [8]
active: [1] 9.92 µM

CCC(=O)Nc1ccc(Cl)c(Cl)c1
inactive: [2] | [4] | [10] | [5] | [6] | [7] | [8]
active: [1] 32.2 µM

CCOC(=O)CC(SP(=O)(OC)OC)C(=O)OCC (stereo not given)
inactive: [1] | [2] | [4] | [5] | [6] | [7] | [8]

Cc1nn(-c2cc(NS(C)(=O)=O)c(Cl)cc2Cl)c(=O)n1C(F)F
inactive: [1] | [2] | [4] | [5] | [6] | [7] | [8]

CCNc1nc(Cl)nc(NC(C)(C)C#N)n1
inactive: [1] | [2] | [4] | [5] | [6] | [7] | [9] | [8]

CNC(=O)Oc1cccc2c1OC(C)(C)O2
inactive: [2] | [4] | [5] | [6] | [7] | [8]

CSc1nnc(C(C)(C)C)c(=O)n1N
inactive: [1] | [2] | [4] | [5] | [6] | [7] | [8]

CCCSP(=O)(OCC)SCCC
inactive: [1] | [2] | [4] | [5] | [6] | [7] | [8]

CCOP(=S)(OCC)OC(Cl)C(Cl)(Cl)Cl (stereo not given)
inactive: [1] | [2] | [4] | [10] | [5] | [6] | [7] | [8]

C#CCC1=C(C)C(OC(=O)C2C(C=C(C)C)C2(C)C)CC1=O (stereo not given)
inactive: [1] | [4] | [10] | [5] | [6] | [7]
active: [2] 9.87 µM | [8] 88.9 µM

COc1cccc(C(=O)NN(C(=O)c2cc(C)cc(C)c2)C(C)(C)C)c1C
inactive: [1] | [2] | [4] | [5] | [6] | [7]
active: [8] 12.2 µM

CCOP(=O)(SC(C)CC)N1CCSC1=O (stereo not given)
inactive: [1] | [2] | [4] | [10] | [5] | [6] | [7] | [8]

CCOP(=O)(NC(C)C)Oc1ccc(SC)c(C)c1 (stereo not given)
inactive: [1] | [2] | [4] | [10] | [5] | [6] | [7] | [8]

CCc1cccc(C)c1N(C(=O)CCl)C(C)COC (stereo not given)
inactive: [1] | [2] | [4] | [10] | [5] | [6] | [7] | [8]

CC(C)=CC1C(C(=O)OCN2C(=O)C3=C(CCCC3)C2=O)C1(C)C (stereo not given)
inactive: [1] | [2] | [4] | [10] | [5] | [6] | [7] | [8]

Nc1nc(N)nc(NC2CC2)n1
inactive: [1] | [2] | [4] | [10] | [5] | [6] | [7] | [8]

CN(C)[C@@H]1C(=O)C(C(N)=O)=C(O)[C@@]2(O)C(=O)C3=C(O)c4c(O)cccc4[C@@](C)(O)[C@H]3[C@H](O)[C@@H]12
inactive: [1] | [2] | [4] | [5] | [6] | [7] | [8]

CN(C)NC(=O)CCC(=O)O
inactive: [1] | [2] | [4] | [5] | [6] | [7] | [8]

CC[C@H](C)[C@H]1O[C@]2(C=C[C@@H]1C)C[C@@H]1C[C@@H](C/C=C(\C)[C@@H](O[C@H]3C[C@H](OC)[C@@H](O[C@H]4C[C@H](OC)[C@@H](NC)[C@H](C)O4)[C@H](C)O3)[C@@H](C)/C=C/C=C3\CO[C@@H]4[C@H](O)C(C)=C[C@@H](C(=O)O1)[C@]34O)O2
active: [4] 19.9 µM | [9] 12 µM
inactive: [1] | [2] | [5] | [6] | [7] | [8]

CC1=NNC(=O)N(/N=C/c2cccnc2)C1
active: [8] 12.9 µM
inactive: [1] | [2] | [4] | [5] | [6] | [7] | [9]

COP(=O)(OC)SCn1c(=O)oc2cc(Cl)cnc21
active: [8] 73.4 µM
inactive: [1] | [2] | [4] | [10] | [5] | [6] | [7]

FC(F)C(F)(F)OCC(Cn1cncn1)c1ccc(Cl)cc1Cl (stereo not given)
active: [1] 73.7 µM | [4] 70.4 µM | [5] 62.2 µM | [6] 28.8 µM | [9] 49.8 µM | [8] 3.87 µM
inactive: [2] | [7]

CC(C1CC1)C(O)(Cn1cncn1)c1ccc(Cl)cc1 (stereo not given)
inactive: [1] | [2] | [4] | [5] | [6] | [7] | [9]
active: [8] 28.1 µM

CC(Oc1cccc(Cl)c1)C(=O)O (stereo not given)
inactive: [1] | [2] | [4] | [5] | [6] | [7] | [8]

COc1ccc(C(=CC(=O)N2CCOCC2)c2ccc(Cl)cc2)cc1OC
active: [8] 63.8 µM
inactive: [1] | [2] | [4] | [5] | [6] | [7]

COc1cc(OC)nc(Sc2cccc(Cl)c2C(=O)O)n1
inactive: [1] | [2] | [4] | [10] | [5] | [6] | [7] | [8]

— PubChem BioAssay (EPA / NIEHS)
